Test results as given in PubChem BioAssay AID1159580 (chemical genetic matrix, 2015).
Where “and” joins values, the source holds several entries; their conditions need not be identical. Equal entries are not always repeated. Screen size: about 5,500 compounds; about 2,000 (36%) were called active. About 18% were inconclusive and are not listed. Rule as the data show it: active = normalized growth mostly below about 0.91 (no sharp cut-off); inconclusive = no clear call, values can overlap the other calls; inactive = mostly above about 0.92. The list shows a part of the results.

Test: chemical genetic growth profiling, strain panel (AID 1159580);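 also: tested at 20 µM; growth read once vehicle control cultures reached saturation at 30 °C; 1 = growth at the plate median or of vehicle wells; lower values mean less growth of the strain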
Conditions: S. cerevisiae deletion strains, growth OD

Measured: normalized growth

NC(N)=NC(=O)c1nc(Cl)c(N)nc1N
inactive: locus YAL013W, strain DEP1, hits give low values 0.935 | locus YAL021C, strain ccr4, hits give low values 0.977 | locus YAL026C, strain drs2, hits give low values 1.01 | locus YAL030W, strain snc1, hits give low values 1.01 | locus YAL040C, strain CLN3, hits give low values 1 | locus YBL061C, strain skt5, hits give low values 1.04 | locus YBR009C, strain hhf1, hits give low values 1.01 | locus YBR021W, strain FUR4, hits give low values 0.86 | locus YBR023C, strain chs3, hits give low values 1.04 | locus YBR171W, strain sec66, hits give low values 1.02 | locus YBR229C, strain ROT2, hits give low values 1 | locus YBR231C, strain swc5, hits give low values 1.02 | locus YBR279W, strain paf1, hits give low values 1.01 | locus YCL011C, strain gbp2, hits give low values 0.998 | locus YCL016C, strain dcc1, hits give low values 0.997 | locus YCL029C, strain bik1, hits give low values 1.02 | locus YCL061C, strain MRC1 (second series), hits give low values 0.995 | locus YCL061C, strain MRC1, hits give low values 1.03 | locus YCL069W, strain vba3, hits give low values 1.02 | locus YCR088W, strain abp1, hits give low values 1.03 | locus YDL005C, strain med2, hits give low values 1.02 | locus YDL035C, strain GPR1, hits give low values 0.983 | locus YDL040C, strain nat1, hits give low values 1.02 | locus YDL074C, strain BRE1, hits give low values 0.975 | locus YDL101C, strain DUN1, hits give low values 1.03 | locus YDL185W, strain tfp1, hits give low values 1.03 | locus YDL192W, strain arf1, hits give low values 1.02 | locus YDR001C, strain nth1, hits give low values 1.04 | locus YDR069C, strain doa4, hits give low values 1.04 | locus YDR101C, strain arx1, hits give low values 1.01 | locus YDR137W, strain rgp1, hits give low values 1.02 | locus YDR159W, strain sac3, hits give low values 1 | locus YDR162C, strain NBP2, hits give low values 1.02 | locus YDR195W, strain ref2 1.04 | locus YDR297W, strain sur2, hits give low values 1.02 | locus YDR318W, strain mcm21, hits give low values 1.02 | locus YDR334W, strain swr1, hits give low values 1.01 | locus YDR335W, strain msn5, hits give low values 1.01 | locus YDR388W, hits give low values 1.01 | locus YDR392W, strain spt3, hits give low values 0.988 | locus YDR502C, strain sam2, hits give low values 1.02 | locus YEL003W, strain gim4, hits give low values 1.02 | locus YEL037C, strain rad23, hits give low values 1.02 | locus YEL061C, strain CIN8 (second series), hits give low values 1.03 | locus YEL061C, strain CIN8, hits give low values 1 | locus YER002W, strain NOP16, hits give low values 1 | locus YER015W, strain faa2, hits give low values 1.03 | locus YER016W, strain bim1, hits give low values 1.02 | locus YER110C, hits give low values 1.02 | locus YER111C, strain swi4, hits give low values 1.03 | locus YER155C, strain BEM2 (second series), hits give low values 1.05 | locus YER155C, strain BEM2, hits give low values 1.01 | locus YER167W, strain BCK2, hits give low values 1 | locus YFR010W, strain ubp6, hits give low values 1.01 | locus YGL078C, strain dbp3, hits give low values 1.01 | locus YGL086W, strain mad1, hits give low values 1.01 | locus YGL167C, strain pmr1, hits give low values 1.04 | locus YGL173C, strain kem1, hits give low values 1.04 | locus YGL227W, strain vid30, hits give low values 1.03 | locus YGL240W, strain doc1, hits give low values 1.05 | locus YGL248W, strain PDE1, hits give low values 1.01 | locus YGL253W, strain hxk2, hits give low values 1 | locus YGR135W, strain pre9, hits give low values 0.987 | locus YGR229C, strain SMI1, hits give low values 0.994 | locus YGR252W, strain gcn5, hits give low values 0.896 | locus YHR013C, strain ard1, hits give low values 0.998 | locus YHR027C, strain rpn1, hits give low values 1.02 | locus YHR030C, strain SLT2, hits give low values 1.01 and 1 | locus YHR079C, strain IRE1 (second series), hits give low values 1.01 | locus YHR079C, strain IRE1, hits give low values 1 | locus YHR094C, strain hxt1, hits give low values 1.01 | locus YHR129C, strain ARP1, hits give low values 1.02 | locus YHR142W, strain chs7, hits give low values 1.02 | locus YHR200W, strain rpn10, hits give low values 1.02 | locus YIL066C, strain RNR3, hits give low values 1.02 | locus YIL073C, strain SPO22, hits give low values 1 | locus YIL125W, strain kgd1, hits give low values 1.01 | locus YIR030C, strain dcg1, hits give low values 1.02 | locus YJL092W, strain hpr5, hits give low values 1.01 | locus YJL095W, strain BCK1 (second series), hits give low values 1.03 | locus YJL095W, strain BCK1, hits give low values 0.962 and 1.01 | locus YJL115W, strain asf1, hits give low values 1.02 | locus YJL129C, strain trk1, hits give low values 1.04 | locus YJL134W, strain LCB3, hits give low values 1 | locus YJL154C, strain vps35, hits give low values 1.01 | locus YJL164C, strain tpk1, hits give low values 0.995 | locus YJL166W, strain qcr8, hits give low values 1.04 | locus YJL168C, strain set2, hits give low values 1.02 | locus YJL187C, strain SWE1 (second series), hits give low values 1.01 | locus YJL187C, strain SWE1, hits give low values 1.02 | locus YJR043C, strain POL32, hits give low values 1.02 | locus YJR066W, strain TOR1, hits give low values 0.959 | locus YJR075W, strain HOC1, hits give low values 1.02
